Source: PubChem BioAssay (NCATS)
A number with no mark means an inactive call. Inconclusive results are not listed. A call without a number means that no potency is given here. The source made the active and inactive calls. Unless noted, calls follow the shape of the dose curve; as a rule, active = well fitted curve in the direction sought with a large enough effect; inconclusive = small, poorly fitted or top-dose-only effect, or another doubt; inactive = no such curve, though single readings can be large; an effect the other way counts as inactive or inconclusive.

Columns and labels:
[1] = Validation of Assay for Modulators of Lamin A Splicing (AID 1459; active = well fitted curve in the direction sought with a large enough effect in the signal ratio; the % refers to the signal ratio;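 also: cells exposed to compound for two days before reading; ratio rise marks activators and ratio drop marks inhibitors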)
Summary of the method: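 S3 HeLa cells stably expressing a lamin A-EGFP splicing minigene and DsRed2 were seeded at 600 cells/well in Opti-MEM with 2% FBS, pin-dosed, and incubated 48 hrs at 37 °C, 5% CO2. Laser-scanning cytometry (488 nm) gave GFP/RFP total intensity ratio.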

[2] = target: DNA repair nuclease/redox regulator APEX1 (Homo sapiens) (UniProt P27695); assay: qHTS Validation Assay for Inhibitors of the Human Apurinic/apyrimidinic Endonuclease 1 (APE1) (AID 1705; also: potency is read from the fitted curve at half-maximal effect)
Summary of the method: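 Human APE1 was preincubated with compound for 15 min at room temperature, then 50 nM (final) THF-abasic double-stranded DNA substrate bearing 5'-TAMRA and 3'-BHQ-2 was added. Incision-driven fluorescence rise (ex 525/em 598 nm) was read kinetically.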

[3] = Counterscreen for APE1 Inhibitors: Fluorescent Dye Displacement Validation Assay (AID 1707)
Summary of the method: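 Thiazole Orange displacement from dsDNA: 250 nM ThO with 50 nM TAMRA-labelled abasic-site (tetrahydrofuran) duplex in 50 mM Tris-HCl pH7.5, 50mM NaCl, 2 mM MgCl2, 0.01% Tween-20. Loss of endpoint fluorescence (ex 480 nm, em 540 nm) flags DNA binders.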

[4] = qHTS for differential inhibitors of proliferation of Plasmodium falciparum line 3D7 (AID 1876); also: potency is read from the fitted curve at half-maximal effect
[5] = qHTS for differential inhibitors of proliferation of Plasmodium falciparum line D10 (AID 1877);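 also: parasites grown with compound for 72 h before DNA staining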
[6] = qHTS for differential inhibitors of proliferation of Plasmodium falciparum line Dd2 (AID 1882); conditions: Potency: Plasmodium falciparum Dd2 proliferation inhibition; also: series mostly up to about 29 µM; nearly all actives have a fitted effect of over 65% in size
Summary of the method: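 Dd2-infected erythrocytes (0.3% parasitemia, 2.5% hematocrit final) incubated with compound 72 h at 37 C, 5% CO2; lysed with saponin/Triton buffer containing SYBR Green I, incubated overnight in the dark, then read by fluorescence (485/535 nm). Normalized to 0.29 uM artemisinin and DMSO.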

[7] = target: Ferritin light chain (Equus caballus) (UniProt P02791); assay: qHTS Validation Assay for Identification of Novel General Anesthetics (AID 2323); also: series mostly up to about 77 µM
Summary of the method: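 Competitive displacement of profluorescent 1-aminoanthracene (1-AMA, 50% saturated solution in PBS) from 10 uM horse-spleen apoferritin. Compounds incubated 10 min at room temperature; fluorescence read at 380 nm excitation/535 nm emission, normalized to free 1-AMA and complex, fitted with four-parameter Hill equation.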

[8] = target: ATP-dependent DNA helicase Q1 (Homo sapiens) (UniProt P46063); assay: qHTS Validation Assay for Inhibitors of RecQ-Like Dna Helicase 1 (RECQ1) (AID 2353)
Summary of the method: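 50 nM RECQ1T1 preincubated 15 min with compound in Tris pH 8.0 buffer with MgCl2, DTT, Tween-20 and 2.5 ug/ml poly(dI-dC); started with 200 nM TAMRA/BHQ-2 forked duplex and 2 mM ATP. Unwinding read as fluorescence (525/598 nm), two reads 2 h apart.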

[9] = Validation screen for small molecules that induce DNA re-replication in MCF 10A normal breast cells (AID 463097); also: nearly all actives have a fitted effect of over 60% in size
Summary of the method: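 Readout: Hoechst nuclear fluorescence intensity, 405 ex / 500-530 em, by scanning plate imager; re-replication scored as increase in nuclei with elevated DNA content. Cells exposed to compound 48 hr, 37 C, 5% CO2 beforehand.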

[10] = Quantitative high throughput screen for delayed death inhibitors of the malarial parasite plastid, 96 hour incubation (AID 488745); also: nearly all actives have a fitted effect of over 70% in size; also: potency is read from the fitted curve at half-maximal effect
Summary of the method: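 Luciferase-expressing P. falciparum in erythrocytes (2% hematocrit, 0.1% parasitemia) incubated with compound for 96 h at 37 C, 5% CO2, in RPMI 1640 with 0.5% Albumax. Growth inhibition read as decreased luminescence.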

[11] = Quantitative high throughput screen for delayed death inhibitors of the malarial parasite plastid, 48 hour incubation (AID 488752); also: nearly all actives have a fitted effect of over 65% in size; also: potency is read from the fitted curve at half-maximal effect
Summary of the method: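 Erythrocytes infected with firefly luciferase-expressing P. falciparum (2% hematocrit, 0.1% parasitemia) cultured with compound for 48 h at 37 C, 5% CO2, in RPMI 1640/0.5% Albumax. Growth inhibition read as loss of luminescence.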

[12] = target: M-phase phosphoprotein 8 (Homo sapiens) (UniProt Q99549); assay: qHTS Validation Assay for Inhibitors for MPP8 Chromodomain Interactions with Methylated Histone Tails (AID 488949); also: nearly all actives have a fitted effect of over 55% in size; also: potency is read from the fitted curve at half-maximal effect
Summary of the method: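 MPP8 (50 nM) was preincubated with biotinylated H3(1-18)K9me3 peptide (50 nM) in PBS pH 7.4, 0.01% Tween-20 for 30 min at room temperature, then with compounds for 30 min; binding was detected by AlphaScreen.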

[13] = target: Transient receptor potential cation channel subfamily V member 1 (Homo sapiens) (UniProt Q8NER1); assay: HTS Assay for Compounds that Act as Enhancers of the Vanilloid Receptor 1 (AID 488979)
Summary of the method: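 TRPV1-expressing cells loaded with Fluo-8 calcium dye; compounds added and calcium influx read kinetically for 3 min (agonist phase), then capsaicin at EC20 added and read 2 min more for enhancement. Fluorescence ex 480/em 520 nm.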

[14] = target: Thyrotropin receptor (Homo sapiens) (UniProt P16473); assay: qHTS Assay for Antagonists of the Thyroid Stimulating Hormone Receptor (AID 488980); also: series mostly up to about 58 µM
Summary of the method: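 HEK293 cells transfected with human TSHR, suspended in HEPES-buffered HBSS with 70 uM RO 20-1724, were treated with compounds plus TSH at EC80 (4 nM final). cAMP was measured by competitive HTRF (cryptate anti-cAMP antibody, cAMP-d2 acceptor).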

[15] = target: Thyrotropin-releasing hormone receptor (Homo sapiens) (UniProt P34981); assay: qHTS for Small Molecule Agonists and Allosteric Enhancers of Human TRH Receptor: Validation Screen for Agonists (AID 493127;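 active = calcium activation more than 3 SD above the typical response in the agonist read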); conditions: TRH receptor agonist cell assay; at 2 µM; hits give high values
Summary of the method: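 TRHR cells loaded with fluo-8 calcium dye; FDSS kinetic fluorescence (Ex 480/Em 530) read at 1 s/cycle after 23 nL compound addition. Agonist-mode calcium response recorded before the 10 nM TRH (EC20) addition.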

[16] = target: Galactokinase (Homo sapiens) (UniProt P51570); assay: qHTS Validation Assay for Inhibitors of Human Galactokinase (GALK) (AID 493189)
Summary of the method: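 GALK (5 nM) with 35 uM ATP and 100 uM galactose in HEPES pH8.0, MgCl2, NaCl, DTT, BSA; 1 h at room temperature. Residual ATP read by Kinase-Glo Plus luminescence after 10 min.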

[17] = Validation screen for small molecules that induce DNA re-replication in SW480 colon adenocarcinoma cells (AID 504364)
Summary of the method: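 SW480 cells (250/well) exposed 48 h at 37 C, 5% CO2, then Hoechst-stained 40 min. Nuclear DNA content imaged by fluorescence scanning (405 nm excitation, 500-530 nm emission); re-replication scored as increased nuclei with elevated intensity.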

[18] = target: Voltage-gated inwardly rectifying potassium channel KCNH2 (Homo sapiens) (UniProt Q12809); assay: qHTS Assay for Small Molecule Inhibitors of the Human hERG Channel Activity (AID 588834);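 also: top concentration of the series differs between compounds; lower thallium flux fluorescence means stronger hERG block; nearly all actives have a fitted effect of over 50% in size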
Summary of the method: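 U2OS cells transduced with hERG via BacMam (MOI ~100), plated 2000/well, loaded with FluxOR thallium dye, compound ~10 min, then stimulation buffer; fluorescence decrease read kinetically; AC50 from Hill fits.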

Chain of ATP-dependent DNA helicase Q1 (Homo sapiens) (P46063 whole entry, looked up): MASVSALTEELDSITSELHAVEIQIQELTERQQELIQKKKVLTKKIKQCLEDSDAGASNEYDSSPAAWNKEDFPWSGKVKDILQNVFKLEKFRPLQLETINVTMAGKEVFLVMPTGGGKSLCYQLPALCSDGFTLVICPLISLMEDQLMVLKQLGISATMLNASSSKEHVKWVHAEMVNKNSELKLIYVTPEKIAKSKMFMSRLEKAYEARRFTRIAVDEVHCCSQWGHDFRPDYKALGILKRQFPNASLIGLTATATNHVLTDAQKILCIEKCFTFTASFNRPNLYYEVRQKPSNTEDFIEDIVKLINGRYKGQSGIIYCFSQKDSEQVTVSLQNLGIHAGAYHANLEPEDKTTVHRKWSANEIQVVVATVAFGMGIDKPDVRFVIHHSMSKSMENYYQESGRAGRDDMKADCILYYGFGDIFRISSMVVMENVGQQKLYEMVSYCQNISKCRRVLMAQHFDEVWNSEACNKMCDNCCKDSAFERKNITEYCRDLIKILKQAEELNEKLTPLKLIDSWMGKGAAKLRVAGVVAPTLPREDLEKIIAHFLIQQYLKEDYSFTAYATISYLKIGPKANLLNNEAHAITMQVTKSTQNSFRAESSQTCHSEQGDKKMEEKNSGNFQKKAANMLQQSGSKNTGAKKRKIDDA
Chain of DNA repair nuclease/redox regulator APEX1 (Homo sapiens) (P27695 whole entry, looked up): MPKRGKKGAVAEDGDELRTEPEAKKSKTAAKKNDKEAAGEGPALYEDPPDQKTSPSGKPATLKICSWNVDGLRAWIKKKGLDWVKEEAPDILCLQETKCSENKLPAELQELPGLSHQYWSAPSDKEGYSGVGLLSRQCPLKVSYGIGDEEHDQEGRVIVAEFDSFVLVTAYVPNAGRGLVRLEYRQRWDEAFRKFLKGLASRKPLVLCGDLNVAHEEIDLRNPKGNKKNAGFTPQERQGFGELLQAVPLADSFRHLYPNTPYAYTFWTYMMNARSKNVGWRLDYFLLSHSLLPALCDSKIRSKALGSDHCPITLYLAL
Chain of Thyrotropin-releasing hormone receptor (Homo sapiens) (P34981 whole entry, looked up): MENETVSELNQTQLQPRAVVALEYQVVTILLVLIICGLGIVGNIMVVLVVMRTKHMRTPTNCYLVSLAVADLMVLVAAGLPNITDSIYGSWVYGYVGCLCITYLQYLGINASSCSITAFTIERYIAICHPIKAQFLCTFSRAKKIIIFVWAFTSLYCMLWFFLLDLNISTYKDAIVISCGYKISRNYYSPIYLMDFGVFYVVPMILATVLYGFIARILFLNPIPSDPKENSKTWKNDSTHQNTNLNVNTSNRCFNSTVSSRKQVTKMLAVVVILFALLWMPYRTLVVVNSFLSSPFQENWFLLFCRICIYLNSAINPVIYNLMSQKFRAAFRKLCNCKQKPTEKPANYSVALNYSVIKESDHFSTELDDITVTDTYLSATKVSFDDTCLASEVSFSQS
Chain of Thyrotropin receptor (Homo sapiens) (P16473 whole entry, looked up): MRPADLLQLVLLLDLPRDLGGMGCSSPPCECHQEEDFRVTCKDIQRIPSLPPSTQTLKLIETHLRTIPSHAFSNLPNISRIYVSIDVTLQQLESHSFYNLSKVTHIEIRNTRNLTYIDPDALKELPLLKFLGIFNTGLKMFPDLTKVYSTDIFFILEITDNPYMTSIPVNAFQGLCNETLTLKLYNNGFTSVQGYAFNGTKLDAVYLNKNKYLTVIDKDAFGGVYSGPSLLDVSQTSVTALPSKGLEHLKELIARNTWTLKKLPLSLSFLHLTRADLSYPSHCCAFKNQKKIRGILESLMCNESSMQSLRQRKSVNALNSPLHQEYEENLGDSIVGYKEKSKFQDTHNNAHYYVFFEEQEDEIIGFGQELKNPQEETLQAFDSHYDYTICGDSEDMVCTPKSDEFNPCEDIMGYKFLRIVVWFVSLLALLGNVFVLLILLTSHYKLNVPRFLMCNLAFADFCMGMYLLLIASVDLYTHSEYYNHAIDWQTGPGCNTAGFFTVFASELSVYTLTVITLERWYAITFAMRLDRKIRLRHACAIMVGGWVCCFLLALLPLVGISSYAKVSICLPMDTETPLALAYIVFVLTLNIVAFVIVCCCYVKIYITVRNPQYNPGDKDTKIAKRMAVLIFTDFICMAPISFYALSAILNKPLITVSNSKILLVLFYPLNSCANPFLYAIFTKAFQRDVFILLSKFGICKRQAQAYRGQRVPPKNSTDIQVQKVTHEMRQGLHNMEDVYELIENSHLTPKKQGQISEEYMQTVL
Chain of Galactokinase (Homo sapiens) (P51570 whole entry, looked up): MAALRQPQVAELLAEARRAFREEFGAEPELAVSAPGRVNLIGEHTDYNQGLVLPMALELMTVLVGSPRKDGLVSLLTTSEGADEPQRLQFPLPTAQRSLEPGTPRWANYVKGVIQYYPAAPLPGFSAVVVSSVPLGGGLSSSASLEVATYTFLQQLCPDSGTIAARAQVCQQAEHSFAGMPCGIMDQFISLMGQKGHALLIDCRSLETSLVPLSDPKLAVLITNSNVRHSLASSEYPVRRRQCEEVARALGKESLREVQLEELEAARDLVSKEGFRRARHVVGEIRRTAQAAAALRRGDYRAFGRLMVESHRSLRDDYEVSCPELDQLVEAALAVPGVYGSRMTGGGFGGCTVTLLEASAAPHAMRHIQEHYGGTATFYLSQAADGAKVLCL
Chain of Transient receptor potential cation channel subfamily V member 1 (Homo sapiens) (Q8NER1 whole entry, looked up): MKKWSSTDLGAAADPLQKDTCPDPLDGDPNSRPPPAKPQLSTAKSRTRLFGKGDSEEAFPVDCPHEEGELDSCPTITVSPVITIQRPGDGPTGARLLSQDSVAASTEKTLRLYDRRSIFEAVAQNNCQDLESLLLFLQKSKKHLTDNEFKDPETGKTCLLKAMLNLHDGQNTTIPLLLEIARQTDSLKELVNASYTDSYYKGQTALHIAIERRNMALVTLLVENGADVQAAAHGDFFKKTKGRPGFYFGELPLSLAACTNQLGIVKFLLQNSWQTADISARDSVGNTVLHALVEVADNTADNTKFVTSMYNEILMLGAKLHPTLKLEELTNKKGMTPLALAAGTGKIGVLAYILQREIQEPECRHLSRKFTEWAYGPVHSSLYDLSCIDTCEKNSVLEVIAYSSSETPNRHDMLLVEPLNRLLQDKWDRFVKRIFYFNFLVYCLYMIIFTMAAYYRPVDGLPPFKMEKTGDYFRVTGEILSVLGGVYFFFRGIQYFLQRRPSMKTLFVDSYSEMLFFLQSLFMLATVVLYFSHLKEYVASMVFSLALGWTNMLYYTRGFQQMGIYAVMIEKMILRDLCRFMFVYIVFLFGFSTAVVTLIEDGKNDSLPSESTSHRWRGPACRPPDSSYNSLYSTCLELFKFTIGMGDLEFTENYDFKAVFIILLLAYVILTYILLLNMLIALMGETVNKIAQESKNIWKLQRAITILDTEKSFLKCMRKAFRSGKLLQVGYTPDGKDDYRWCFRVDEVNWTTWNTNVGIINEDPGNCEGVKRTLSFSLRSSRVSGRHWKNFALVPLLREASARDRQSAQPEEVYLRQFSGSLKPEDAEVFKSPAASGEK
Chain of Ferritin light chain (Equus caballus) (P02791 2-175 limits assumed): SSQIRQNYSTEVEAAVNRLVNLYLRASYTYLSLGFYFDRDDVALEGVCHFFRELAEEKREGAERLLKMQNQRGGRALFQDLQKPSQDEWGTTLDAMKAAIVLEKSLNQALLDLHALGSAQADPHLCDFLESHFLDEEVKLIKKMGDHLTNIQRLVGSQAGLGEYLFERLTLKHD
Chain of Voltage-gated inwardly rectifying potassium channel KCNH2 (Homo sapiens) (Q12809 whole entry, looked up): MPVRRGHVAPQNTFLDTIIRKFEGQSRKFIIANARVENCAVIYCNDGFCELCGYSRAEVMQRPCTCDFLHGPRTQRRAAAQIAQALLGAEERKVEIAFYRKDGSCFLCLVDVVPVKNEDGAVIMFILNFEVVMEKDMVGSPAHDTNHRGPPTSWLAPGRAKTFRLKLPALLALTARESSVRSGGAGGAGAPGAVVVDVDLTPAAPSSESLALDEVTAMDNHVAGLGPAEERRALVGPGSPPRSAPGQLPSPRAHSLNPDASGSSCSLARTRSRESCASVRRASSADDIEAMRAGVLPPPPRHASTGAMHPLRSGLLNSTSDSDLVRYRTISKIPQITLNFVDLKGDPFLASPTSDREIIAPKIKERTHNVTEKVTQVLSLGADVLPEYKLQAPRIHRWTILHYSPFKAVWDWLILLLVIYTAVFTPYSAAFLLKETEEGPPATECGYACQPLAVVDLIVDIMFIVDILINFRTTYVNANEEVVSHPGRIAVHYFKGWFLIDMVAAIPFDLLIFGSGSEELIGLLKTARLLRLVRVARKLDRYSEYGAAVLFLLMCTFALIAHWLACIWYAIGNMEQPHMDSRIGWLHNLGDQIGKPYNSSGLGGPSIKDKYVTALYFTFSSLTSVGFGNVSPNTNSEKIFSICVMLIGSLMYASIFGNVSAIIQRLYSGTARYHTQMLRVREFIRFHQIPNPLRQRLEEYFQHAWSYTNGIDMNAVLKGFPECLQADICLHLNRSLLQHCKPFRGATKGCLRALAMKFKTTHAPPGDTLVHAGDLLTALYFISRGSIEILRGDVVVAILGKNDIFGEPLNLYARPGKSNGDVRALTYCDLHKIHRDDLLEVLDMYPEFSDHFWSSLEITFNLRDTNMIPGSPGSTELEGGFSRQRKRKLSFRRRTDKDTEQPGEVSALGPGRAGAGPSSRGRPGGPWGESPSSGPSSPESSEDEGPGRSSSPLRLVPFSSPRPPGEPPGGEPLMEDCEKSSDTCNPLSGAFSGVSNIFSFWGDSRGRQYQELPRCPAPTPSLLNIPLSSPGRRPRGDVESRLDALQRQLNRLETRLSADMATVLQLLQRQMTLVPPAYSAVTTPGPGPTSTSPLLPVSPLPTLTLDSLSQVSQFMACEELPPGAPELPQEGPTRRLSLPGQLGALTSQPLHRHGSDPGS

| Compound | outcome [1] | Potency [2] | Potency [3] | Potency [4] | Potency [5] | Potency [6] | outcome [7] | Potency [8] | outcome [9] | Potency [10] | Potency [11] | Potency [12] | outcome [13] | outcome [14] | activation [15] | outcome [16] | outcome [17] | Potency [18] |
| --- | --- | --- | --- | --- | --- | --- | --- | --- | --- | --- | --- | --- | --- | --- | --- | --- | --- | --- |
| N[C@H](Cc1ccc(O)c(O)c1)C(=O)O | inactive | 10 µM (active) | inactive | inactive | inactive | inactive | inactive | inactive | inactive | inactive | inactive | 17.8 µM (active) | inactive | inactive | 0.688% | inactive | inactive | inactive |
| CSc1nc(N)c2ncn([C@@H]3O[C@H](COP(=O)(O)OP(=O)(O)O)[C@H](O)[C@H]3O)c2n1 | inactive | inactive | inactive | inactive | inactive | inactive | inactive | inactive | inactive | inactive | inactive | inactive | inactive | inactive | 17.3% | inactive | inactive | inactive |
| NC(=S)NCCCC(N)C(=O)O (stereo not given) | inactive | inactive | inactive | inactive | inactive | inactive | inactive | inactive | inactive | inactive | inactive | 20 µM (active) | inactive | inactive | -0.25% | inactive | inactive |  |
| CN(C)C1C(=O)C(C(N)=O)=C(O)[C@@]2(O)C(=O)C3=C(O)c4c(O)ccc(Cl)c4[C@@H](O)C3C[C@@H]12 (stereo not given in full) | inactive | inactive | inactive | 0.794 µM (active) |  |  | inactive | inactive |  | 0.738 µM (active) | 6.57 µM (active) | inactive | inactive | inactive | 1.62% | inactive |  | inactive |
| OC[C@H]1O[C@@H](n2cnc3c(NC4CCCC4)ncnc32)[C@H](O)[C@H]1O | inactive | inactive | inactive | inactive | inactive | inactive | inactive | inactive | inactive | inactive | inactive | inactive | inactive | inactive | -0.438% | inactive | inactive | inactive |
